# Source: PubChem (National Center for Advancing Translational Sciences (NCATS))
# ASM inhibitor: blocks human secretory acid sphingomyelinase. P17405. placental ASM, HMU-PC fluorogenic substrate, 60 min. Potency, µM (doses to about 57.5 µM), without a hit: top-dose activity change, negative = inhibition, usual class: inhibitors. actives 0.006% (n = 340,000); also: potency is read from the fitted curve at half-maximal effect
# Target sequence (P17405 47-631 limits assumed): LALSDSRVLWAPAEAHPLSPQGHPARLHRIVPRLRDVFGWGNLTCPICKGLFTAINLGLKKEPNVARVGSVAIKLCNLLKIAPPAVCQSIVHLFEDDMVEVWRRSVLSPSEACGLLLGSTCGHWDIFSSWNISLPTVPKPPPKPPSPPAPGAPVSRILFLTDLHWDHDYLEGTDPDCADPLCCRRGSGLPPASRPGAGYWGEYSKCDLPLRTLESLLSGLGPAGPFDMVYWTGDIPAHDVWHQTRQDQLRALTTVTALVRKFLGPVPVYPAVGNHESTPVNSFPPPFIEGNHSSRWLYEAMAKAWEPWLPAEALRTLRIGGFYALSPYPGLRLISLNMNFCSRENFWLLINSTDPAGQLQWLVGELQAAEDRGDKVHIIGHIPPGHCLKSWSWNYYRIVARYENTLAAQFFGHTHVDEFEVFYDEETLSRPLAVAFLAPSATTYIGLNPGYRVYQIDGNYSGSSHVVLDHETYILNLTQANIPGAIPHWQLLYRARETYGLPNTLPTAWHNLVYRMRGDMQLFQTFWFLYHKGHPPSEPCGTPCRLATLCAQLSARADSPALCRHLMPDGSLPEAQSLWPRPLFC
#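 Human placenta-derived ASM preincubated with compound 10 min at room temperature, then reacted with 9 uM (final) fluorogenic HMU-PC substrate for 60 min at 37 C. Stop solution raises pH to 10; fluorescence read at Ex 386/Em 447 nm.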
# DT40 TDP1 no CPT: qHTS for Inhibitors of human tyrosyl-DNA phosphodiesterase 1 (TDP1): qHTS in cells in absence of CPT | DT40 Tdp1-/- hTDP1 cells, no CPT, ATP luminescence, 48 h | Potency, µM (highest dose often 46.2 µM), for inactives: at the top dose activity change, negative = growth inhibition, most hits filed as inhibitors | actives 15% (n = 420,000); also: potency is read from the fitted curve at half-maximal effect; % is scaled to controls: 0 for no effect and ±100 for the full control effect; nearly all actives have a fitted effect of over 55% in size
#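 Growth kinetics read by CellTiter-Glo luminescence after ≥48 hr at 37 °C. Cells: DT40 Tdp1-/- stably carrying human TDP1, 400 per well, compound exposure in the absence of CPT (DMSO vehicle).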
# IL1B secr inh: blocks inflammasome-driven IL-1 beta release; THP-1 LPS/ATP IL-1B secretion, AlphaLISA, 16 h; hits give low values; activity change, % at 57.5 µM; actives 4.7% (n = 360,000); AID 743279; in the data active = activity change below about -50%; inconclusive = mostly about -30% to -49%; also: % is scaled to controls: 0 for no effect and ±100 for the full control effect
#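 THP-1 cells pretreated 1 hr with compounds (up to 57.5 uM final), then stimulated with LPS (250 ng/mL final) plus ATP (1.25 mM final); secreted IL-1B measured by AlphaLISA after 16 hr, decreased signal indicating inhibition.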
# TGFb SMAD3 inh: blocks TGF-b signaling | HepG2 CAGA-GFP TGF-b/SMAD3 reporter, GFP fluorescence, 18 h; TGF-beta stimulated, 500 pg/mL final | Potency, µM (top dose mostly 46.1 µM), inactives show top-dose activity, negative = inhibition, usual class: inhibitors | actives 1.2% (n = 410,000); also: potency is read from the fitted curve at half-maximal effect; % is scaled to controls: 0 for no effect and ±100 for the full control effect; nearly all actives have a fitted effect of over 65% in size
#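 Using HEPG2 CAGA-GFP reporter cells at 1000 cells/well, we pinned test compounds, stimulated with recombinant TGF-beta (500 pg/mL final) and measured total well GFP after 18 h.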
# DT40 TDP1 CPT: growth inhibition of DT40 Tdp1-/-;hTDP1 cells with camptothecin (screen for TDP1 inhibitors) | chicken DT40 Tdp1-/-;hTDP1 cells + 20 nM CPT, ATP luminescence, 48 h | Potency, µM (highest dose often 46.2 µM), without a hit: at the highest dose activity change, negative = growth inhibition, hits mostly inhibitors | actives 12% (n = 420,000) | AID 686979; also: potency is read from the fitted curve at half-maximal effect; % is scaled to controls: 0 for no effect and ±100 for the full control effect; nearly all actives have a fitted effect of over 55% in size
#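 Chicken DT40 Tdp1-/- cells stably complemented with human TDP1 were seeded at 400 cells/well in medium containing 20 nM camptothecin, exposed to pin-transferred compounds, and grown at 37 °C for at least 48 hr. Viability was read as ATP luminescence.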
# HepG2 tox: HepG2 cytotoxicity, counter-screen for TGF-b inhibitors. AID 588856. HepG2 CAGA-GFP viability, ATP luminescence, 18 h. actives 0.76% (n = 410,000). Potency, µM (top dose mostly 46.1 µM), for inactives: at the top dose activity change, negative = cytotoxicity, hits mostly cytotoxic; also: potency is read from the fitted curve at half-maximal effect
#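 HepG2 CAGA-GFP cells (1000/well, DMEM with 1% FBS) received compound, then TGF-beta at 500 pg/mL final, and were incubated 18 hours at 37 degrees C. Viability was read by CellTiter-Glo luminescence. Media-only wells were set as complete cell-killing and DMSO as no toxicity.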
# An asterisk follows results filed as active; i = inactive; ? = inconclusive; . = not tested or not shown; ! = not active in a repeat; [ ] = another dose, or the depositor's remark. This is a sample that favours compounds with a hit; in the whole collection about 19% have one here. Unless noted, calls follow the shape of the dose curve; as a rule, active = well fitted curve in the direction sought with a large enough effect; inconclusive = small, poorly fitted or top-dose-only effect, or another doubt; inactive = no such curve, though single readings can be large; an effect the other way counts as inactive or inconclusive.
SMILES,ASM inhibitor,DT40 TDP1 no CPT,IL1B secr inh,TGFb SMAD3 inh,DT40 TDP1 CPT,HepG2 tox
COc1cc(OC)cc(C(=O)Nc2ccc(-n3cnnn3)c(C)c2)c1,9%,?,-68*,31%,-24%,-36%
CCC(C)Oc1cccc(C(=O)Nc2ccccc2N2CCOCC2)c1 (stereo unspecified),-2%,18µM*,-6,0%,?,-28%
COC(=O)N1CCC[C@@]2(CCN(C(=O)Nc3cccc(C#N)c3)C2)C1,.,0.046µM*,.,.,?,.
Cc1cccc(N=Nc2c(C)nn(-c3ccccc3)c2N)c1C,-15%,?,0,-16%,?,-8%
O=C(Nc1cccc(Cl)c1)c1ccc(OC(=S)N2CCOCC2)cc1,0%,?,11,?,?,-6%
COc1ccc(-c2cn3c(n2)sc2cc(C(=O)NCc4ccccc4)ccc23)cc1,.,?,.,-16%,?,-12%
CCOc1ccc(NC(=S)NNC(=O)c2ccc(Br)cc2)cc1,1%,?,-64*,7%,-9%,-14%
O=[N+]([O-])c1cc([N+](=O)[O-])c2cc(-c3cccnc3)[nH]c2c1,4%,?,61,-13%,6%,2%
CCNc1ccc(C(=O)N/N=C/c2c(C)nn(-c3ccccc3)c2N2CCCC2)cc1[N+](=O)[O-],-10%,?,18,0%,18µM*,0%
CCc1ccc(-c2nc(C(N)=O)c3[nH]c(=O)n(-c4ccccc4OC)c3n2)cc1,488%,2.6µM*,48,-9%,2.3µM*,-23%
CCOC(=O)[C@]12CCCC=C1N(CCC1=CCCCC1)C(=O)[C@H](CC(=O)NCc1cccc3ccccc13)C2,.,16µM*,13,.,?,.
Cc1c2cnn(CC(=O)Nc3ccc(F)cc3F)c(=O)c2c(C)n1Cc1cccc(Cl)c1,.,?,.,-15%,-26%,-19%
CCCCCCCCCC(=O)NNC(=O)c1c(O)c2ccccc2n(CCC)c1=O,0%,?,-3,9%,?,7%
CCCCn1nnnc1C1(C)CCC(=O)N1CCCn1ccnc1 (stereo unspecified),.,16µM*,-7,.,21µM*,.
C=C1C[C@@H]2C[C@@H]2CN(S(=O)(=O)c2ccc(C)cc2)[C@@H]1COCc1ccccc1,.,8.2µM*,3,.,8.2µM*,.
COc1cccc(-c2cc(C(=O)Nc3cccnc3)c3ccccc3n2)c1,-7%,?,-7,-8%,?,-17%
COC(=O)c1sc(NC(=O)COc2c(C)cccc2C)nc1C,-3%,12µM*,34,13%,-14%,0%
Cc1cccc(N2CCN(C(=O)/C=C/c3cccs3)CC2C)c1 (stereo unspecified),-1%,15µM*,-11,-11%,?,-23%
COc1ccc(Cl)cc1NC(=O)CCc1nc(-c2ccccc2F)no1,-3%,16µM*,15,3%,23µM*!,-3%
Cc1ccc(CN(C)C(=O)CN2C(=O)NC3(CCCc4ccccc43)C2=O)c(C)c1 (stereo unspecified),-6%,21µM*,-14,-32%,?,-20%
CCCCCN(C(=O)CCC(=O)OCc1cccc(F)c1)c1c(N)n(CCCC)c(=O)[nH]c1=O,0%,-2%,-15,0%,2%,-1%
O=S1(=O)CC(N2CCCC2)CN1Cc1cn(Cc2cccc(Cl)c2)nn1 (stereo unspecified),.,-16%,2,.,4%,.
COc1ccc(N2CCN(C(=O)CN3C(=O)CSc4c3c(C)nn4-c3ccccc3)CC2)cc1,.,?,.,0%,?,-2%
COc1ccc(NC(=O)CC2C(=O)N(c3ccc(C)cc3)C(=O)N2CCc2ccccc2)cc1 (stereo unspecified),.,15µM*,.,?,15µM*,-25%
CC1(C)CC2CC(C)(CN2C(=O)c2ccc([N+](=O)[O-])cc2)C1 (stereo unspecified),4%,?,0,-2%,21µM*,4%
SMILES,ASM inhibitor,DT40 TDP1 no CPT,IL1B secr inh,TGFb SMAD3 inh,DT40 TDP1 CPT,HepG2 tox
CCOC(=O)c1c(NC(=O)CSc2nnc(-c3ccccc3C)n2C)sc(C(C)=O)c1C,0%,12µM*,?,-21%,18µM*,-20%
CCOC(=O)N1CCN(c2c(N3CCc4ccccc4C3)c(=O)c2=O)CC1,11%,-20%,0,?,?,6%
Cc1nn(CC(=O)NC2CC2)c(=O)c2cc3cc(F)ccc3n12,.,-12%,.,-5%,-1%,-2%
CC(CC(=O)Nc1ccc(Cl)c([N+](=O)[O-])c1)c1ccccc1 (stereo unspecified),-11%,?,-91*,?,?,-32%
O=C(Nc1ccccc1)C1=C[C@H](c2ccc3c(c2)OCO3)C[C@H](OCc2ccc(CO)cc2)O1,-16%,-20%,?,?,-12%,-19%
Cc1ccc(S(=O)(=O)NC(=O)C2(C)CCN2C(=O)CC2CCCCC2)nc1 (stereo unspecified),.,0%,7,-5%,2%,-2%
Cc1cc(C)n2c(Nc3ccc4c(c3)OCCO4)c(-c3ccccc3)nc2n1,-6%,?,-15,?,?,-8%
CCCCCCNC(=O)CCc1c(C)nc2nc(-c3cc(OC)cc(OC)c3)nn2c1C,.,16µM*,.,-1%,?,0%
O=C(CCC(=O)N1CCN(Cc2ccc(F)cc2)CC1)Nc1nnc(C2CCCCC2)s1,2%,-4%,-17,0%,?,12%
COc1cccc2c1OC1(C)CC2NC(=O)N1c1cccc(C(=O)Nc2ccc3c(c2)OCCO3)c1 (stereo unspecified),-1%,18µM*,10,?,?,-4%
